CHRM1 antagonist: blocks human M1 muscarinic receptor | P11229 | CHO-K1 hM1, Fluo-8 calcium fluorescence, ACh EC80 antagonist | inhibition, % at 3 µM | 1.3% of 360,000 active | AID 588852;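 active = percent inhibition above its own plate's cutoff, namely the mean of that plate's compound wells plus 3 SD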;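 also: peak over basal fluorescence ratio during 140 s after agonist addition; 0% = ACh EC80 plus DMSO and 100% = DMSO alone without agonist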
Target sequence (P11229 whole entry, looked up): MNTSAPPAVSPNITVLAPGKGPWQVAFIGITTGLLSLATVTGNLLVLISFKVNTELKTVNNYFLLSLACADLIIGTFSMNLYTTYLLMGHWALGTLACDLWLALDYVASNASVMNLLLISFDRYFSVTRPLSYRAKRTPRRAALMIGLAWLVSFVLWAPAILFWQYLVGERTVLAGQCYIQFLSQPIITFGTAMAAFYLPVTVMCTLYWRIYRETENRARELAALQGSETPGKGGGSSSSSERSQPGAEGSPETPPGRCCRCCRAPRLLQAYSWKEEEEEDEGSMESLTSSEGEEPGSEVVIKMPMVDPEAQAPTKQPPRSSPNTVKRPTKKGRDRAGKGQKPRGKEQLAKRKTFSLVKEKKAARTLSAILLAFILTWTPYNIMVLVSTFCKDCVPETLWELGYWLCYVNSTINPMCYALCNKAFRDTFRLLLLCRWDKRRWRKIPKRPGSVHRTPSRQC
CHRM1 agonist: activates human CHRM1 receptor; activation, % at 3 µM; P11229; CHO-K1 hM1, Fluo-8 calcium fluorescence, agonist mode; 0% DMSO, 100% acetylcholine EC100; AID 588814; 0.33% of 360,000 active;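 active = activation above the run's mean compound activation plus 3 SD, cut at about 16% in these data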;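 also: peak over basal fluorescence ratio within a 140 s kinetic read after compound addition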
M1 ag parental: nonselective activator or artifact in parental CHO-K1 cells; Fluo-8 calcium fluorescence; scaled to maximal ATP response, vehicle zero; activation, % at 3 µM; 0.48% of 360,000 active; in the data active = activation above about 15%;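 also: untransfected CHO-K1 host cells lacking M1 receptor as counterscreen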
CHRM1 PAM: human CHRM1 positive allosteric modulation. P11229. CHO-K1 hM1, Fluo-8 calcium fluorescence, ACh EC20; 0% = ACh EC20, 100% = maximal ACh. activation, % at 3 µM. 0.088% of 360,000 active. AID 588819; in the data active = activation above about 19%, passing the limit was not always enough
CHO-K1 Ca PAM: M1 PAM counterscreen hit in parental CHO-K1 cells | ATP EC20, Fluo-8 calcium fluorescence; 0% at ATP EC20, 100% at ATP max | activation, % at 3 µM | 0.02% of 360,000 active;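 active = activation above the run cutoff, the mean activation of all test compounds plus 3 SD, cut at about 40% in these data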;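 also: peak over basal fluorescence ratio in a 140 s read after ATP addition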
CHO-K1 Ca antag: M1 antagonist counterscreen hit in parental CHO-K1 cells | ATP-induced calcium, Fluo-8 fluorescence | AID 602250 | 0.6% of 360,000 active | inhibition, % at 3 µM;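 active = inhibition above a per-plate cutoff, the plate's mean sample inhibition plus 3 SD, cut at about 24% in these data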;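 also: 0% = DMSO plus EC80 ATP and 100% = DMSO alone without ATP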
* hit, by the source's call. Most compounds without a hit are left out; they make up all but 2.4% or so of the library.

SMILES	CHRM1 antagonist	CHRM1 agonist	M1 ag parental	CHRM1 PAM	CHO-K1 Ca PAM	CHO-K1 Ca antag
CCN(C[C@H]1N[C@@](C)(C(=O)OC)[C@H]2C(=O)N(Cc3ccccc3)C(=O)[C@@H]12)C(=O)Nc1ccc(Cl)cc1	3	-1	0	-4	6	-6
Cc1ccc(C(=O)C2CCN(CC(=O)NCc3ccc(F)cc3)CC2)cc1	-4	-4	4	5	8	-9
COc1ccc(-c2cc(C3CCN(Cc4ccc([N+](=O)[O-])cc4)CC3)[nH]n2)cc1	-4	-3	2	6	-7	15
CCOC(=O)N1CCC(NCCNC(=O)c2ccccc2Cl)CC1	38*	43*	0	-16	-7	10
CCOc1ccc(/C=C2\CCCc3c2nc2ccccc2c3C(=O)O)cc1OC	7	53*	45*	-6	7	11
COc1ccccc1/C=C/CN1CCC(Oc2ccc(C(=O)N3CCCC3)cc2)CC1	73*	-6	0	-23	-30	26*
CCOC(=O)C1CCN(C(=O)COc2ccc(S(=O)(=O)N3CCOCC3)cc2)CC1	-9	-2	1	7	-3	-2
Cc1ccc(S(=O)(=O)N2CCN(c3ncnc4sccc34)CC2)cc1	30*	1	14	-9	-15	16
Cc1ccc(S(=O)(=O)N2CCCc3cc(NC(=O)c4c(F)cccc4F)ccc32)cc1	-2	-5	0	4	13	-18
COc1ccc(-c2noc(CCC(=O)N3CCC(c4cc(C)ccc4C)CC3)n2)cc1	6	-7	2	-14	0	12
CC(=O)c1ccc(NC(=O)COC(=O)c2c3c(nc4ccccc24)/C(=C\c2cccs2)CCC3)cc1	18	-5	2	-8	-14	19
Cc1ccc(N(C(=O)c2ccc(Br)o2)C2C=CS(=O)(=O)C2)cc1 (configuration not stated)	1	1	0	4	-9	10
Cc1cc(C)nc(NC(=NCc2ccc3c(c2)OCO3)NC(=O)Nc2ccccc2)n1	32*	-7	0	-14	-4	2
O=S(=O)(c1ccccc1F)N1CCN(c2nc(-c3cccnc3)nc3ccccc23)CC1	27	-2	6	-9	7	6
CN(C)S(=O)(=O)c1cccc(NC(=O)CNC2CCCCC2)c1	-21	-3	1	10	12	-12
COCCOC(=O)c1[nH]c2c(c1C)C(=O)CC(c1ccc(N(C)C)cc1)C2 (configuration not stated)	-4	5	16*	-6	6	6
CC1Cc2cc(S(=O)(=O)CCC(=O)NC3CCCCC3)ccc2N1C(=O)C1CC1 (configuration not stated)	1	0	1	10	-3	1
O=C(CSc1nnc(Cn2nnc3ccccc32)o1)N(Cc1ccc(F)cc1)c1ccccc1	26	-2	11	-10	9	25*
CN(C)CCCN(C(=O)c1cccs1)c1nc(-c2ccccc2)cs1	41*	19*	2	-12	12	-11
COc1ccc(NC(=S)N2CCC(C(=O)c3ccc(Cl)cc3)CC2)cc1	-5	-1	1	1	18	-4
CC12CNCC(C)(CN(C(c3ccccc3)c3ccccc3)C1)C2	59*	-6	0	-22	-5	15
O=S(=O)(c1ccc2nc(N3CCN(c4ccccc4F)CC3)ccc2c1)N1CCCCC1	3	-1	2	-3	-6	25*
OC(CCN1CCCCC1)(c1ccccc1)C1C[C@@H]2C=C[C@H]1C2 (some centres not stated)	99*	-9	0	-26	12	-1
CCOC(=O)c1c(C)[nH]c(C(=O)OCC(=O)c2ccccc2)c1C	-3	-4	2	-1	0	5
CCOc1ccc(NC(=O)C2CC(=O)N3CCCN=C3S2)cc1 (configuration not stated)	-28	-2	1	5	16	-6
SMILES	CHRM1 antagonist	CHRM1 agonist	M1 ag parental	CHRM1 PAM	CHO-K1 Ca PAM	CHO-K1 Ca antag
Cc1ccc(OCCOC(=O)c2cc(S(=O)(=O)N3CCCCC3)ccc2N2CCOCC2)cc1	28*	-4	2	-11	-2	19
Cc1cc(C)n(C(C)CC(=O)N2CCc3ccccc32)n1 (configuration not stated)	33*	-5	1	-16	9	-4
O=C(CN1CCN(Cc2ccccc2Cl)CC1)N/N=C/C=C\c1ccccc1[N+](=O)[O-]	3	-10	2	7	-9	9
Cc1ccc(S(=O)(=O)CC(c2ccccc2)N2CCCCC2)cc1 (configuration not stated)	9	-4	-1	-7	-16	27*
CCOc1ccc(CN2CCCC(N3CCN(c4ccc(OC)cc4)CC3)C2)cc1 (configuration not stated)	35*	-9	0	-19	-23	13
CC1(C)NC(=O)N(CC(O)COc2ccccc2[N+](=O)[O-])C1=O (configuration not stated)	-3	-4	0	-2	-11	11
Cn1ccnc1C1CCCCN1Cc1nc(Cc2cccc(C(F)(F)F)c2)no1 (configuration not stated)	54*	-13	1	-33	26	-19
COc1cc(NC(=O)c2ccco2)c(OC)cc1NC(=O)Nc1ccccc1Cl	30*	-5	1	-21	3	-18
CCOC(=O)c1cnn(-c2ccccc2)c1-n1cccc1C(=O)C(=O)Nc1ccc(OC)cc1	-37	-1	0	19*	-6	-7
COc1ccc(NC(=O)c2cccc(N3C(=O)NC4CC3(C)Oc3ccccc34)c2)cc1 (configuration not stated)	-10	-3	2	8	11	-4
CC(=O)c1cccc(OCc2cc(C(=O)N3C[C@@H](C)O[C@@H](C)C3)no2)c1	-1	-1	1	-2	9	59*
Cc1cc(NC(=O)CSc2nnc(-c3cccc(Cl)c3)o2)no1	-3	0	1	4	-16	12
Cc1cc(O)ccc1C1(c2ccc(O)cc2C)OC(=O)c2ccccc21	-27	15	6	6	10	13
CC(C)/C=C1\CC/C(=C\c2ccc(N(C)C)cc2)C1=O	46*	52*	29*	-12	6	29*
CCOC(=O)c1cnc2c(C(=O)OC)cccc2c1NCCN1CCOCC1	-4	-11	0	13	12	-14
Cc1ccc(S(=O)(=O)N2CCCCC2)cc1NC(=O)CSc1nncn1-c1ccccc1	-2	-6	1	7	-1	1
Cc1ccc(S(=O)(=O)NN2C(=O)/C(=C/c3cccs3)SC2=S)cc1	-20	0	-1	12	-23	26*
O=C(CN(C(=O)c1csnn1)c1cccc2c1CCCC2)NCc1ccc(F)cc1	-9	1	2	7	4	-5
Cc1ccc(C2C(C#N)=C(N)SC(N)=C2C#N)cc1	10	8	8	-1	2	4
CC(=O)c1ccc(NC(=O)Nc2cccc(Cl)c2)cc1	27*	11	13	-19	-5	34*
O=C(/C=C/c1ccccc1)NNC(=O)C1CC1	2	-6	2	2	18	-9
O=C1CC(Sc2nnc(-c3ccccc3)o2)C(=O)N1c1ccccc1 (configuration not stated)	-15	1	1	11	8	4
CS(=O)(=O)c1cccc(C(=O)Nc2ccc(S(=O)(=O)N3CCCCC3)cc2)c1	1	-7	1	-3	-16	-2

High-throughput results: PubChem BioAssay, The Scripps Research Institute Molecular Screening Center
